PAFAH1B2 FP inh: PAFAH1B2 (human) inhibition | recombinant PAFAH1B2, FP-rhodamine activity probe, fluorescence polarization | inhibition, % at 3.39 µM | 340,000 compounds, 1.2% hits | AID 492953;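 active means inhibition above the mean of all tested compounds plus 3 SD, cut at about 24% in these data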
Target sequence (P68402 whole entry, looked up): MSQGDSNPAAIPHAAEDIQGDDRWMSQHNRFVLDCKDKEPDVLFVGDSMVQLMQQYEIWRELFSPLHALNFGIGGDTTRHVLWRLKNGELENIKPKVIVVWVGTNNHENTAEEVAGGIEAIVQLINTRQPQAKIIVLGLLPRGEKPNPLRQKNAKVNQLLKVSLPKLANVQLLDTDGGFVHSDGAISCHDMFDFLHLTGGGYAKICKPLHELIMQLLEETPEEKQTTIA
pPAFAH FP inh: pPAFAH (human) enzyme inhibition; Q13093; recombinant pPAFAH, FP-rhodamine probe fluorescence polarization; inhibition, % at 3.39 µM; 330,000 compounds, 1.5% hits; AID 463082;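 active means inhibition above the mean inhibition across the screen plus 3 SD, cut at about 25% in these data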;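 further: inhibitors block binding of the rhodamine activity-based probe so polarization drops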
PAFAH1B3 inh: blocks human PAF acetylhydrolase 1B catalytic subunit 3 | recombinant PAFAH1B3, FP-rhodamine probe, fluorescence polarization | inhibition, % at 3.39 µM | 340,000 compounds, 0.28% hits | AID 492972;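 active means inhibition above the screen-wide average of all tested compounds plus 3 SD, cut at about 25% in these data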
PAFAH2 FP inh: PAFAH2 (human) inhibition | Q99487 | recombinant PAFAH2, FP-rhodamine activity probe, fluorescence polarization | inhibition, % at 3.39 µM | 340,000 compounds, 0.99% hits | AID 492956;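 active means inhibition above the mean over all tested compounds plus 3 SD, cut at about 30% in these data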;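 further: inhibitors block probe labeling of enzyme so polarization drops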
EBNA-1 inh: blocks EBNA-1 binding to DNA | EBNA-1 DNA binding, fluorescence polarization | inhibition, % at 14.8 µM | 300,000 compounds, 0.34% hits | AID 1950; in the data active means inhibition above about 28%
ZTA counter: counter-screen for EBNA-1 inhibitors: inhibitors of Epstein-Barr virus ZTA | P03206 | ZTA-DNA binding, fluorescence polarization | inhibition, % at 11 µM | 320,000 compounds, 0.15% hits; in the data active means inhibition above about 33%
Target sequence (P03206 whole entry, looked up): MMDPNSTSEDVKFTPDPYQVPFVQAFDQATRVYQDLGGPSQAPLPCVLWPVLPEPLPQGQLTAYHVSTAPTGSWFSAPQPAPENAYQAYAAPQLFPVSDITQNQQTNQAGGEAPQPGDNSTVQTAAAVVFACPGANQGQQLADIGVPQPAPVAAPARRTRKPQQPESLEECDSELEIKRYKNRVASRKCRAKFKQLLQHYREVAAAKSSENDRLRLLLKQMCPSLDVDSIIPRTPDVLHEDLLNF
A number is an active result; 0 = inactive; - = no result shown; + = active, no number. An excerpt weighted towards active compounds, which were near 2.9% of everything screened.

SMILES	PAFAH1B2 FP inh	pPAFAH FP inh	PAFAH1B3 inh	PAFAH2 FP inh	EBNA-1 inh	ZTA counter
Cc1ccc(-c2c3c([nH]c(=S)c2C#N)CCCC3)o1	0	24.7	0	0	0	0
O=C(O)c1ccc(NS(=O)(=O)c2ccc3c(c2)C2C=CCC2C(c2ccccc2F)N3)cc1 (configuration not stated)	0	-	41.9	41.0	-	-
N#Cc1c(-c2ccccc2)nc(SCc2ccc(Cl)cc2)[nH]c1=O	35	0	0	0	0	0
N#Cc1nc(COc2ccc(Br)cc2)oc1NCCCn1ccnc1	25	0	0	0	0	0
CCOc1ccc(NC(=O)CCC(=O)NNC(=O)COc2ccccc2C)cc1	-	0	-	-	0	0
Cn1c(=O)oc2cc(S(=O)(=O)NCCC(=O)NCCc3ccc(Cl)cc3)ccc21	32	0	0	0	0	0
O=C(OCc1nnc(-c2cccs2)o1)c1cccnc1Cl	0	0	0	0	-	0
CCN(C[C@H]1N[C@@](Cc2ccccc2)(C(=O)OC)[C@H]2C(=O)N(C)C(=O)[C@@H]12)S(=O)(=O)c1ccc(OC)cc1	0	0	0	0	-	-
COc1cc(NC(=S)N2CCN(S(=O)(=O)c3ccccc3)CC2)cc(OC)c1	0	-	0	0	-	-
Oc1ccc(N=Cc2ccc(OCc3ccccc3)cc2)cc1	0	0	28	0	0	0
CCCCCCCSc1ncnc2[nH]ncc12	0	-	0	0	-	-
O=C(COC(=O)CCC1CCCCC1)Nc1ccc(OC(F)F)cc1	0	26	0	0	0	0
COc1ccc2c(c1)CC/C(=C\Nc1ccc3c(c1)OCO3)C2=O	0	24.7	0	0	0	0
Cn1c(=O)c2c(nc(Cc3ccc(N)cc3)n2C)n(C)c1=O	0	0	0	0	0	0
Cc1cc(S(=O)(=O)Nc2ccc(C(=O)NCC(c3ccco3)N3CCCCC3)cc2)ccc1F (configuration not stated)	0	0	0	0	0	0
NC(=S)Cc1nc(-c2ccc(Cl)cc2)cs1	0	25.1	0	0	0	0
O=C(CSc1nnc(CNC(=O)c2cccs2)o1)Nc1cccc(C(F)(F)F)c1	26.1	0	0	0	0	0
CCOc1cc(CNC(C)(C)CO)cc(Br)c1OCc1ccc(Cl)cc1Cl	0	34.0	0	0	0	0
Cc1ccc(-c2c(C(=O)N(C)Cc3ccccc3)oc(=O)c3ccccc23)cc1	0	0	0	0	0	0
CC1(c2ccc3ccccc3c2)NC(=O)N(CC(=O)Nc2cccc(S(=O)(=O)N3CCOCC3)c2)C1=O (configuration not stated)	0	33.3	0	0	0	0
CC(=NNC(=O)c1ccc(NS(=O)(=O)c2ccc(Br)cc2)cc1)c1cccnc1	29	0	0	0	-	-
CC1CCC2(CC1)SCC(=O)N2c1ccccc1 (configuration not stated)	27	0	0	0	0	0
COc1ccc(CCN2C(=O)CSC2c2ccc(F)cc2)cc1 (configuration not stated)	25.9	0	0	0	0	0
O=S(=O)(c1ccc(Cl)cc1)N1CCC2(CC1)CO2	27.9	0	0	0	0	0
O=C1CSC(=S)N1N1C(=O)c2cccc([N+](=O)[O-])c2C1=O	-	0	-	-	0	0
SMILES	PAFAH1B2 FP inh	pPAFAH FP inh	PAFAH1B3 inh	PAFAH2 FP inh	EBNA-1 inh	ZTA counter
C/C(=N\Nc1ccc(Cl)c(C(=O)O)c1)c1ccc(Br)s1	0	27	0	0	0	0
COc1ccc(CNCc2c(O)c(Cl)cc3c(C)c(C)c(=O)oc23)c(OC)c1	0	0	0	0	0	0
CN(CC(=O)NCC(=O)Nc1ccc(F)cc1)CC(=O)Nc1ccc(Cl)c(C(F)(F)F)c1	27.8	-	0	0	-	-
O=C(Oc1ccccc1)N1CCCC1	0	0	0	0	0	0
NC(=NCCc1ccccc1)NS(=O)(=O)c1cccs1	0	0	0	0	0	0
COCCc1nc2ccc(C(=O)N(C)Cc3cccc(-n4nc(C)cc4C)c3)cc2o1	0	-	0	0	-	-
Cc1ccc(O)c(C=Nc2cc(C)ccc2O)c1	0	0	0	0	0	0
CC(C)(C)c1ccc(NC(=O)COC(=O)c2ccc(NS(=O)(=O)c3ccc(F)c(F)c3)cc2)cc1	0	30.6	0	0	0	0
COC(=O)Cc1ccc(NC(=S)NCc2ccccc2Cl)cc1	0	28	0	0	0	0
COc1ccc(NS(=O)(=O)c2cccc(C(=O)NNC(=O)c3ccc(NC(C)=O)cc3)c2)cc1	0	25.8	0	0	0	0
COc1ccc(SCCC(=O)NCc2ccncc2)cc1	0	0	0	0	0	0
O=C(O)c1cccc(S(=O)(=O)Nc2cc(Cl)ccc2Cl)c1	24.2	0	0	0	0	0
O=C(NCCc1ccc(Cl)cc1)C1CCCN1C(=O)Nc1ccccc1 (configuration not stated)	25.6	0	0	0	0	0
O=[N+]([O-])c1cc(-c2cnc3ccccc3n2)ccc1Oc1ccc(F)cc1	57.8	0	0	0	0	0
CCOC(=O)c1sc(NC(=O)Nc2ccc(Cl)cc2)cc1C	0	26	0	0	0	0
CCCCCNC(=O)C(C)Sc1ccc(Cl)cc1 (configuration not stated)	29.8	0	0	0	0	0
O=C(CCc1ccccc1)NNC(=S)NCc1ccc(Cl)cc1	25	28	0	0	0	0
CCN(CC)S(=O)(=O)c1ccc(N2CCOCC2)c(NC(=O)Cc2ccccc2F)c1	0	0	0	0	0	0
CN(CC(=O)NCc1ccc(F)cc1)CC(=O)Nc1ccc(Cl)c(C(F)(F)F)c1	0	0	0	0	0	0
NS(=O)(=O)c1cc(C(=O)OCC(=O)NC2CCCCCCC2)ccc1Cl	0	-	0	0	-	-
Cc1ccc(C(=O)NCc2cccnc2)cc1S(=O)(=O)Nc1ccccc1	0	27	0	0	0	0
CCn1c(=O)c2ccccc2n(CC(=O)NC2CCCCC2)c1=O	0	0	0	0	0	0
Cc1cc(NC(=O)c2cc(-c3ccc(O)cc3)on2)no1	0	0	0	0	0	0
Cc1ccc(NS(=O)(=O)c2ccc(OCC(=O)NCc3cccnc3)cc2)cc1	0	26	0	0	0	0
COc1cc(/C=N/N=C2\CC3CCC2(C)C3(C)C)ccc1O (configuration not stated)	0	0	0	0	0	0

Source: PubChem BioAssay (The Scripps Research Institute Molecular Screening Center)
